Structures are written as SMILES. Inconclusive results are not listed. Activity calls are given as the source filed them. The calls were made as follows: active = hit-call score of the fitted dose curve at least 0.9, where 1 is the maximum; inconclusive = response in the unintended direction; inactive = score below 0.9.

Chain of zebrafish Estrogen Receptor (ER1), esr1 (gene 259252) (P57717 whole entry, looked up): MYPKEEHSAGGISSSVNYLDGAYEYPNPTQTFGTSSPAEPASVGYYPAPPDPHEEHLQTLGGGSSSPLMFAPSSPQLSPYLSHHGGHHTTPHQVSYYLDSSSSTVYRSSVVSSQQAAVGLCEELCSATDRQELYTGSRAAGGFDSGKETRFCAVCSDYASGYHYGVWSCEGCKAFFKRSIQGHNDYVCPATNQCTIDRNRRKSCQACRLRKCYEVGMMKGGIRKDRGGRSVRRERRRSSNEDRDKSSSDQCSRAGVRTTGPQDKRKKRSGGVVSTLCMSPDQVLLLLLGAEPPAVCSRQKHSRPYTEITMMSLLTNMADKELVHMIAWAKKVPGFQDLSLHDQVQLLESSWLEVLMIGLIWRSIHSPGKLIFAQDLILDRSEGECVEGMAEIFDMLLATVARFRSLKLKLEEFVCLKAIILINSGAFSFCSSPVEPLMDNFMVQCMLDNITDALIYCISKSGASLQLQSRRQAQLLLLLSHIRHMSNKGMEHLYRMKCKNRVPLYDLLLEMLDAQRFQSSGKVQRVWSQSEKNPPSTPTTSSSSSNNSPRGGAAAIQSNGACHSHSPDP

This experiment addresses zebrafish Estrogen Receptor (ER1), esr1 (gene 259252) (UniProt P57717). Put plainly: ATG_zfER1_XSP2: Attagene TRANS-FACTORIAL Multi-Species (XSP2) HepG2 Assay for zebrafish Estrogen Receptor (ER1) (AID 2283816). Here is the method: ATG_XSP2_multi-species_TRANS is a cell-based, multiplexed assay created by modifying the existing Attagene TRANS-FACTORIAL system to include a panel of nuclear receptors from some or all the following species: human (Homo sapiens), mouse (Mus musculus), frog (Xenopus laevis), zebrafish (Danio rerio), chicken (Gallus gallus), and turtle (Chrysemys picta). The ECOTOX-FACTORIAL format uses HepG2, a human liver cell line, with measurements taken at 24 hours after chemical dosing in a 24-well plate. Xsp2 included 3 nM 6-alpha-fluorotestosterone and 1.5 nM norgestrel to stimulate the androgen receptor.ATG_zfER1_XSP2 is one of 29 assay components measured or calculated from the ATG_XSP2_multi-species_TRANS assay. It is designed to make measurements of mRNA induction, a form of inducible reporter, as detected with fluorescence intensity signals by Reverse transcription polymerase chain reaction (RT-PCR) and Capillary electrophoresis technology.The assay endpoint ATG_zfER1_XSP2 was analyzed in the positive analysis fitting direction relative to DMSO as the negative control and baseline of activity. Using a type of inducible reporter, measures of mRNA for gain-of-signal activity can be used to understand the reporter gene at the transcription factor-level as they relate to the gene ER. Furthermore, this assay endpoint can be referred to as a primary readout, because this assay has produced multiple assay endpoints where this one serves a reporter gene function. To generalize the intended target to other relatable targets, this assay endpoint is annotated to the nuclear receptor intended target family, where the subfamily is steroidal.
Human liver HepG2 cells are transiently transfected with multiple reporter transcription units (MRTUs) in 6-well plates using FuGene 6 reagent (Roche; 3 ml FuGene/1 mg DNA). The MRTU constructs are regulated by a cis-regulating element (promoter). […] A major difference between the CIS and TRANS system is that in CIS activities of endogenous TFs are measured, whereas the TRANS assay evaluates changes in activities of exogenous, chimeric NR-Gal4 proteins. […] At the end of 24 hour incubation, total RNA was isolated using TriZol reagent (Invitrogen). The isolated RNA is then reverse-transcribed using oligo(dT) primer and Mo-MLV reverse transcriptase (Invitrogen) with DNAse I (Ambion) treatment for 30 min. The one-tenth of the produced cDNA was amplified by PCR using Taq DNA polymerase (Invitrogen) and two reporter sequence-specific primers. The PCR products were fluorescently labeled by primer extension with 6-arboxyfluorescein (6-FAM) 5'-labeled reporter sequence-specific primer (2 min at 95 C, 20 s at 68 C and 10 min at 72 C) and these products were digested with 5U of HpaI (New England Biolabs) for 2h at 37 C. The fragments were purified using Qiaquick PCR columns (Qiagen), analyzed on an ABI 3130xL genetic analyzer (Applied Biosystems) with peak positions identified by using a set of X-rhodamine (ROX)-labeled MapMarker1000 molecular weight standards (BioVentures). The raw capillary electrophoresis data was processed using Attagraph software (Attagene).
`CCOP(=S)(OCC)SCn1c(=O)oc2cc(Cl)ccc21`: the result was inactive. Usually AC50 stands for the concentration at which the activity in the assay is half-maximal. As to `OC(c1ccc(Cl)cc1)(c1cncnc1)c1ccccc1Cl` (stereo unspecified), the concentration at half-maximal activity (AC50) was 25.9 µM (active). In the case of `CC(C)Oc1cc(-n2nc(C(C)(C)C)oc2=O)c(Cl)cc1Cl`, the result was inactive.

As for `CCCCOC(=O)c1ccccc1C(=O)OCCCC`, the molecule was called inactive. `CON(C)C(=O)Nc1ccc(Cl)c(Cl)c1`: the outcome was inactive. Consider `CC(C)(C)c1ccc(CSc2cnn(C(C)(C)C)c(=O)c2Cl)cc1`, for which the call was inactive.

Take `C#CCOS(=O)OC1CCCCC1Oc1ccc(C(C)(C)C)cc1` (stereo unspecified): the outcome was inactive. For the molecule `CCCCNC(=O)OCC#CI`, the molecule was classed as inactive.

For the molecule `COC(=O)N(OC)c1ccccc1COc1ccn(-c2ccc(Cl)cc2)n1`, the result was inactive. As to `CCCN(CCC)c1c([N+](=O)[O-])cc(S(N)(=O)=O)cc1[N+](=O)[O-]`, the molecule was classed as inactive.

Turning to `CCCC1COC(Cn2cncn2)(c2ccc(Cl)cc2Cl)O1` (stereo unspecified), the result was inactive.

Values taken from PubChem BioAssay (EPA / NIEHS).
